The source of these data is PubChem BioAssay (NCATS).

Each structure is given as a SMILES string. Results filed as inconclusive are left out. Calls of active or inactive are those of the source. Unless noted, the call rests on the fitted dose curve; in most records, active means well fitted curve in the direction sought with a large enough effect; inconclusive means small, poorly fitted or top-dose-only effect, or another doubt; inactive means no such curve, though single readings can be large; an effect the other way counts as inactive or inconclusive.

The target in experiment [1] is Transient receptor potential cation channel subfamily V member 1 (Homo sapiens) (UniProt Q8NER1). The experiment can be described thus: HTS Assay for Compounds that Act as Enhancers of the Vanilloid Receptor 1 (AID 488979). Further: 0% is about no effect. In a few lines:
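Calcium influx kinetics via Fluo-8 (480/520 nm) in TRPV1-expressing cells, 2000/well cultured overnight at 35.5C. Compound-alone read 3 min (agonist phase), followed by EC20 capsaicin challenge for 2 min (enhancer phase).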

The target in experiment [2] is Thyrotropin receptor (Homo sapiens) (UniProt P16473). The experiment can be described thus: qHTS Assay for Antagonists of the Thyroid Stimulating Hormone Receptor (AID 488980). Further: series mostly up to about 58 µM; 0% is about no effect. Put shortly:
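HEK293 cells transfected with human TSHR, suspended in HEPES-buffered HBSS with 70 uM RO 20-1724, were treated with compounds plus TSH at EC80 (4 nM final). cAMP was measured by competitive HTRF (cryptate anti-cAMP antibody, cAMP-d2 acceptor).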
(In qHTS, concentration-response curves come from the screen itself.)

The target of experiment [3] is D(1A) dopamine receptor (Homo sapiens) (UniProt P21728). The experiment can be described thus: HTS Assay for Allosteric Agonists of the Human D1 Dopamine Receptor: Primary Screen for Agonists (AID 488981). Further: 0% is about no effect. Put shortly:
(§1)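 Calcium flux in an inducible, force-coupled HEK293 Trex D1 line (overnight at 30 C): agonist mode is the 180 s kinetic read after compound; potentiator mode is the following 180 s read after dopamine at EC20.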

Experiment [4] shares this target. The experiment can be described thus: HTS Assay for Allosteric Agonists of the Human D1 Dopamine Receptor: Primary Screen for Potentiators (AID 488982). Further: 0% is about no effect. In a few lines:
as §1

For experiment [5] the target is unchanged. The experiment can be described thus: HTS Assay for Allosteric Agonists of the Human D1 Dopamine Receptor: Primary Screen for Antagonists (AID 488983).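 Further: calcium flux response to an EC80 dopamine challenge measured with no-wash dye; on the % scale 0 is the no-effect control and ±100 the full control effect; nearly all actives have a fitted effect of over 65% in size.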 In a few lines: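 Calcium flux readout, no-wash dye, inducible HEK293 T-REx D1 line (force-coupled). Compound added after 10 s baseline, 180 s kinetic read; then dopamine at EC80, further 180 s read.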
Experiment [6] deals with Thyrotropin-releasing hormone receptor (Homo sapiens) (UniProt P34981). The experiment is described as follows: qHTS for Small Molecule Agonists and Allosteric Enhancers of Human TRH Receptor: Validation Screen for Agonists (AID 493127;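 active means calcium activation more than 3 SD above the typical response in the agonist read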;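 further: intracellular calcium rise by fluo-8 fluorescence before TRH EC20 addition; 0% is about no effect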). The conditions noted are these: TRH receptor agonist cell assay; at 2 µM; stronger effect = higher value. Put shortly: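 Read-out: intracellular calcium release measured kinetically by FDSS (fluo-8, ex 480/em 530 nm), 1 reading/s after a 10-cycle baseline. TRHR cells, 2000/well, cultured 18 h at 33.5C, dye-loaded at room temp. Compound-evoked positive calcium signal flags agonists.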

Experiment [7] in a line: Nrf2 qHTS screen for inhibitors: Validation (AID 493153; active means well fitted inhibition curve with a large enough effect in the main read-out, with a control signal flat, not every such curve was filed as active). The conditions noted are these: Potency: luciferase luminescence; viability change: measured here: cytotoxicity max response. In a few lines: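 Concentration-response test in A549 ARE_Fluc reporter cells (5% FBS OPTI-MEM), compound exposure 18-24 h at 37°C, 5% CO2. Cell viability measured first by CellTiter-Fluor fluorescence; ARE-driven luciferase luminescence then measured as Nrf2 activity.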

Experiment [8] is described as follows: qHTS for Inhibitors of Cell Surface uPA Generation: Validation Assay (AID 493164).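 Further: RAW 264.7 macrophage cells exposed to compound for 18 h; 0% is about no effect.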 Put shortly: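 Compounds are titrated over seven points (2.45 nM–38.3 uM final) onto pre-plated RAW 264.7 cells and incubated for 18 h. Retained intracellular ATP, measured with ATP-Lite, indicates blocked lethal factor entry.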
For experiment [9], the target named is Galactokinase (Homo sapiens) (UniProt P51570). The experiment is described as follows: qHTS Validation Assay for Inhibitors of Human Galactokinase (GALK) (AID 493189). Further: 0% is about no effect. Put shortly: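 GALK (5 nM) with 35 uM ATP and 100 uM galactose in HEPES pH8.0, MgCl2, NaCl, DTT, BSA; 1 h at room temperature. Residual ATP read by Kinase-Glo Plus luminescence after 10 min.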

A short description of experiment [10]: Validation screen for small molecules that induce DNA re-replication in SW480 colon adenocarcinoma cells (AID 504364). Further: 0% is about no effect. In a few lines: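 Read-out: total Hoechst intensity of nuclei by fluorescence scanning imager; hits raise the fraction of nuclei with elevated DNA content. Cells received compound for 48 hr at 37 C before a 40 min stain.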
In experiment [11] the target is Peptidyl-prolyl cis-trans isomerase NIMA-interacting 1 (Homo sapiens) (UniProt Q13526). The experiment can be described thus: qHTS Validation Assay to Find Inhibitors of Pin1 (AID 504536; active means well fitted inhibition curve with a large enough effect in the polarisation, with a control signal flat, not every such curve was filed as active; the % refers to the polarisation;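 further: 0% = full Pin1 enzyme wells and -100% = no-enzyme wells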). Put shortly:
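Fluorescence polarization competition: compounds (titration) displace HiFluor-488-labeled Pin1-1b peptide from Pin1 (0.3 uM final) in pH 7.5 HEPES buffer with DTT, 10 min at room temperature; %Activity normalized to no-enzyme wells, curves fitted.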

In experiment [12] the target is Phosphoglycerate kinase, glycosomal (Trypanosoma brucei brucei) (UniProt P07378). The experiment is described as follows: qHTS Validation Assay to Find Inhibitors of Phosphoglycerate Kinase (AID 504547).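 Further: control wells lack PGK and mark full inhibition.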 Put shortly:
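Luminescence end-point (Kinase-Glo Plus, 10 min) after a 60 min room-temperature coupled reaction. GAPDH at 100nM final supplies 1,3-BPG to PGK. Buffer: 100mM TEA pH 7.6, 5mM MgCl2, 0.01% Tween-20. Wells lacking PGK served as controls.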

For experiment [13], the target named is phosphoglycerate mutase (Leishmania major) (UniProt Q4Q090). The experiment can be described thus: qHTS Validation Assay to Find Inhibitors of Phosphoglycerate Mutase (AID 504548).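 Further: end-point luminescence from Kinase-GloPlus after the PGAM reaction; series mostly up to about 58 µM; on the % scale 0 is the no-effect control and ±100 the full control effect.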 The conditions noted are these: Potency: inhibition qHTS. In a few lines: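 Inhibition of L. major PGAM was assessed by Kinase-GloPlus luminescence following a 45-minute room-temperature reaction with enzyme at 1.25nM final.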

Experiment [14] deals with Ubiquitin carboxyl-terminal hydrolase 1 (Homo sapiens) (UniProt O94782). The experiment is described as follows: Inhibitors of USP1/UAF1: Pilot qHTS (AID 504865).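 Further: rhodamine fluorescence freed from ubiquitin-rhodamine substrate followed over time; top concentration of the series differs between compounds; on the % scale 0 is the no-effect control and ±100 the full control effect; nearly all actives have a fitted effect of over 35% in size.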 Put shortly: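 USP1/UAF1 complex (1nM) preincubated with compound 15 min at room temperature, then Ub-Rho substrate (150nM final) added. Fluorescence read kinetically at 480/540 nm, 6 reads every 60 seconds. Buffer: 50mM HEPES pH 7.8, 0.5mM EDTA, 0.1 mg/ml BSA, 1mM TCEP, 0.01% Tween-20.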

Experiment [15] in a line: qHTS for Inhibitors of ATXN expression: Validation of Cytotoxic Assay (AID 588349). Further: on the % scale 0 is the no-effect control and ±100 the full control effect. Put shortly: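 Cytotoxicity counter-screen: HEK293 cells exposed to compound titrations, 72 hr, 37 degrees C. Read-out is intracellular ATP (CellTiter Glo luminescence) as a viability measure.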
The nature of experiment [16]: qHTS for Inhibitors of ATXN expression: Validation (AID 588378). Further: series mostly up to about 57 µM; on the % scale 0 is the no-effect control and ±100 the full control effect; nearly all actives have a fitted effect of over 75% in size. Put shortly:
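Luminescence from an ATXN2-FFLuc reporter in HEK293 cells served as read-out after 24 h compound treatment at 37 degrees C; CellTiter-Fluor fluorescence was recorded first to assess viability.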

The nature of experiment [17]: Validation screen for small molecules that induce genotoxicity in human embryonic kidney (HEK293T) cells expressing luciferase-tagged ELG1 (AID 493106). Further: 0% is about no effect. Put shortly: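 qHTS format; 2,000 HEK293T ELG1-luc cells/well; 23 nL compound via pin tool; 16 hr, 37 °C/5% CO2; ONE-Glo, 30 min RT; luminescence read.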
For experiment [18], the target named is ATPase family AAA domain-containing protein 5 (Homo sapiens) (UniProt Q96QE3). The experiment is described as follows: Validation screen for small molecules that inhibit ELG1-dependent DNA repair in human embryonic kidney (HEK293T) cells expressing luciferase-tagged ELG1 (AID 493107).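 Further: cells co-treated with the DNA-damaging agent 5-fluorouridine alongside compound; series mostly up to about 46 µM; on the % scale 0 is the no-effect control and ±100 the full control effect; inhibitors lower the ELG1-luciferase luminescence signal; nearly all actives have a fitted effect of over 70% in size.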 In a few lines:
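ELG1-luciferase HEK293T reporter; 5-fluorouridine + compound/DMSO, 16 hr, 37 °C, 5% CO2; ONE-Glo 30 min RT; luminescence read, qHTS format.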

Sequence of Peptidyl-prolyl cis-trans isomerase NIMA-interacting 1 (Homo sapiens) (Q13526 whole entry, looked up): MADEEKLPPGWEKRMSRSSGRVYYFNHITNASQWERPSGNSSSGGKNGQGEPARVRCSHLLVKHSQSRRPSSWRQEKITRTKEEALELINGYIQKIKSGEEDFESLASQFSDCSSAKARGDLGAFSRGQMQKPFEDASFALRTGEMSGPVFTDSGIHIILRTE
Sequence of D(1A) dopamine receptor (Homo sapiens) (P21728 whole entry, looked up): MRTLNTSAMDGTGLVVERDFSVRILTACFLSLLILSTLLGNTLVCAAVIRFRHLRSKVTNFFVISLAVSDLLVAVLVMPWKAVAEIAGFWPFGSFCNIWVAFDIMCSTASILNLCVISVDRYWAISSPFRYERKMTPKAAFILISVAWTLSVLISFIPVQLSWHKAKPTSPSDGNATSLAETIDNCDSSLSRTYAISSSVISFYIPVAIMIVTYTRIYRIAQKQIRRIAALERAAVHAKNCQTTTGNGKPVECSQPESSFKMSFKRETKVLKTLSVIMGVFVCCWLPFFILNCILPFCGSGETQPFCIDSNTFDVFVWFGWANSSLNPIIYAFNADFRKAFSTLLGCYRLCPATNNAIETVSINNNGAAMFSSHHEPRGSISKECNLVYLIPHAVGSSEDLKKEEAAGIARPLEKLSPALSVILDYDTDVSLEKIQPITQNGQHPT
Sequence of Thyrotropin receptor (Homo sapiens) (P16473 whole entry, looked up): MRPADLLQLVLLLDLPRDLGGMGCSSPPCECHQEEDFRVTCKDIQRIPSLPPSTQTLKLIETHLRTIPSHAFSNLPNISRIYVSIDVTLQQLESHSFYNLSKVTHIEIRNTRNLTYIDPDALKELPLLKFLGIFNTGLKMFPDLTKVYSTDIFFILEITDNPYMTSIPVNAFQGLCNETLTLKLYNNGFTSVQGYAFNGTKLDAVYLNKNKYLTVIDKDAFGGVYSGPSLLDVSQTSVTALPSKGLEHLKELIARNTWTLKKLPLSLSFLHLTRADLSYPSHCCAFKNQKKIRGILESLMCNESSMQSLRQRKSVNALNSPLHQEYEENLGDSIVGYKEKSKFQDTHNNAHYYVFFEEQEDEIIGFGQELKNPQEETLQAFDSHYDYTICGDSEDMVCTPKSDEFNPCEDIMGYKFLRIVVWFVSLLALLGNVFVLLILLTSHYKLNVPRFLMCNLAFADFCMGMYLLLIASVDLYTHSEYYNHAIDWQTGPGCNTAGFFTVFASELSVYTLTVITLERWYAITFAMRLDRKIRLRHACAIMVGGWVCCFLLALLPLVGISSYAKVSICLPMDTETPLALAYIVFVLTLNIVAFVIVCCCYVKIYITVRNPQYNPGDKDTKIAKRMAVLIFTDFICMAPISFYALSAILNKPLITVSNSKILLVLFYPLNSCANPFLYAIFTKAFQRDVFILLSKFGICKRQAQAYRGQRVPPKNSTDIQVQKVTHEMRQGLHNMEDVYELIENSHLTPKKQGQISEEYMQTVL
Sequence of Transient receptor potential cation channel subfamily V member 1 (Homo sapiens) (Q8NER1 whole entry, looked up): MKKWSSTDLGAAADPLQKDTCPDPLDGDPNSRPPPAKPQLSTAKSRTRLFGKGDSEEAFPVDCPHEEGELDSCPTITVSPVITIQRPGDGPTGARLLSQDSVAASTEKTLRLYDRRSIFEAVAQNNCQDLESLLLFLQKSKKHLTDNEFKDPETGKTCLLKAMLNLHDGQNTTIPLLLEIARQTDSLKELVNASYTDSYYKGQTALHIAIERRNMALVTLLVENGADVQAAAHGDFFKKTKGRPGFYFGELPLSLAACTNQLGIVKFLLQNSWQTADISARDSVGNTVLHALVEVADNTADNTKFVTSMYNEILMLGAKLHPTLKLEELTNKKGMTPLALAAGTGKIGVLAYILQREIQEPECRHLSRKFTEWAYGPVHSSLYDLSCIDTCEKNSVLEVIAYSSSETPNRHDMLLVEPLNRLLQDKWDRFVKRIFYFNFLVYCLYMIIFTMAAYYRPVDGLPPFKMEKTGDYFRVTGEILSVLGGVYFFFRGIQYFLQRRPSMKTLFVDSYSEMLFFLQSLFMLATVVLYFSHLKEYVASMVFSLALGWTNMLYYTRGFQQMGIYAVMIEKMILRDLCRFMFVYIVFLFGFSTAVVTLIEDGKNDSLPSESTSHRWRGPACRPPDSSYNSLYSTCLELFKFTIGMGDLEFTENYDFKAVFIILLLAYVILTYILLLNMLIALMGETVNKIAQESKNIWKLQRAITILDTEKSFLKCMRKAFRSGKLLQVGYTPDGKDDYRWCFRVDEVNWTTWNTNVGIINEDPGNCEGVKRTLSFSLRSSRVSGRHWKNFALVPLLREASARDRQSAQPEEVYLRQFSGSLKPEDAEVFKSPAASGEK
Sequence of phosphoglycerate mutase (Leishmania major) (Q4Q090 1-553): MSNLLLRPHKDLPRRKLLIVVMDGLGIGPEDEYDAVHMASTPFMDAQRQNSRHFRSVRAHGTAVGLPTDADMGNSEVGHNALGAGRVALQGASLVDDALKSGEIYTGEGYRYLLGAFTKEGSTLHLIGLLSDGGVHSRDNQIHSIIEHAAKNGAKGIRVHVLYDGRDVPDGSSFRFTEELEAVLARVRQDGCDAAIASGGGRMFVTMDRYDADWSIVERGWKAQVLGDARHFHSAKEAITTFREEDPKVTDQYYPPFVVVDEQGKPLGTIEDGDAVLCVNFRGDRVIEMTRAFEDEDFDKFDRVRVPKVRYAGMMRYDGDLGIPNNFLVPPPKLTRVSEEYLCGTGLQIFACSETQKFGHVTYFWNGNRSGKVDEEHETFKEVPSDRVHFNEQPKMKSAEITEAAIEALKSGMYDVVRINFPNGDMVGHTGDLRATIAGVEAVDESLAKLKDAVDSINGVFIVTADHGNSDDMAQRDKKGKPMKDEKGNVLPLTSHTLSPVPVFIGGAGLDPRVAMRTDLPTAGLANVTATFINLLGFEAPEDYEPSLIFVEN
Sequence of Thyrotropin-releasing hormone receptor (Homo sapiens) (P34981 whole entry, looked up): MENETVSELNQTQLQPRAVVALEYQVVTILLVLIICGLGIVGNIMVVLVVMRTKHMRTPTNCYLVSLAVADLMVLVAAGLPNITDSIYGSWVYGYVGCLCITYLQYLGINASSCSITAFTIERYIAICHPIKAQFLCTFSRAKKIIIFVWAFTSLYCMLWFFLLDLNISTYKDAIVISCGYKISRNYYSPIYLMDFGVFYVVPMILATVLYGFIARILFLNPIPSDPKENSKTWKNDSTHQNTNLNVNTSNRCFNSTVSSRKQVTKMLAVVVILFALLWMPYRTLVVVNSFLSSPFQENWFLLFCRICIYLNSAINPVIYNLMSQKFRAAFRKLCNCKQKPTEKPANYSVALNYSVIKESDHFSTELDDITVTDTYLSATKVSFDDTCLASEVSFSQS
Sequence of Ubiquitin carboxyl-terminal hydrolase 1 (Homo sapiens) (O94782 whole entry, looked up): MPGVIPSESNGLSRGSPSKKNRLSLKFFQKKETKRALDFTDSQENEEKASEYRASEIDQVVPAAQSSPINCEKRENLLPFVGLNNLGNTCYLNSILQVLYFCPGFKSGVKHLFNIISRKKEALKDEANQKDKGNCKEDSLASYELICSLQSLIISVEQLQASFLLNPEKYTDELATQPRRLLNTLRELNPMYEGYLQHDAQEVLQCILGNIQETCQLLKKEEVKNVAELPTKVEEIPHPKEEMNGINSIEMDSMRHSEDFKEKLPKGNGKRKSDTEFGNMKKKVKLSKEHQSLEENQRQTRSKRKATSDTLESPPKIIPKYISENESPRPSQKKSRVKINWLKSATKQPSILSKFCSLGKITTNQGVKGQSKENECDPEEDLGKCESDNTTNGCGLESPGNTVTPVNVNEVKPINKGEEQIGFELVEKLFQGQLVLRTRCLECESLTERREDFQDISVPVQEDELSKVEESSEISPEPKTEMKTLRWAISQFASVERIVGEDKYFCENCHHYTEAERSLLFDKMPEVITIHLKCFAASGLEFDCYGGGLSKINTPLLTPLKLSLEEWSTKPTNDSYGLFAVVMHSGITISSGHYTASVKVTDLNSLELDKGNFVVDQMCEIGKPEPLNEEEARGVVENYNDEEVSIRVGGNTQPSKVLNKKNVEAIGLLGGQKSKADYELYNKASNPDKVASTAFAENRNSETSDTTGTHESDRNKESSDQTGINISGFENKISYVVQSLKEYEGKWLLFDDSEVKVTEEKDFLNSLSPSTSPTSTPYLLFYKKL
Sequence of Galactokinase (Homo sapiens) (P51570 whole entry, looked up): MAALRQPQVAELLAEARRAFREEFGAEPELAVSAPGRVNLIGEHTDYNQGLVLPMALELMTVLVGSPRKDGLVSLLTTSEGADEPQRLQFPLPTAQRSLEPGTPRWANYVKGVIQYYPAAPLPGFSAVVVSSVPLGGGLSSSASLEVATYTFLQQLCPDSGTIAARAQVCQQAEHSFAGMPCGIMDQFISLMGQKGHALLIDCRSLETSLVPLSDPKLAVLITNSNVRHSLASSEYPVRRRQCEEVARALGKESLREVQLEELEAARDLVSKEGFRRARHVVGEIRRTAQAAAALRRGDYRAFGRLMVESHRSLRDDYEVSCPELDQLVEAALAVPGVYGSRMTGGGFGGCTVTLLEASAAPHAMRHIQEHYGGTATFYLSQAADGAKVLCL
Sequence of Phosphoglycerate kinase, glycosomal (Trypanosoma brucei brucei) (P07378 whole entry, looked up): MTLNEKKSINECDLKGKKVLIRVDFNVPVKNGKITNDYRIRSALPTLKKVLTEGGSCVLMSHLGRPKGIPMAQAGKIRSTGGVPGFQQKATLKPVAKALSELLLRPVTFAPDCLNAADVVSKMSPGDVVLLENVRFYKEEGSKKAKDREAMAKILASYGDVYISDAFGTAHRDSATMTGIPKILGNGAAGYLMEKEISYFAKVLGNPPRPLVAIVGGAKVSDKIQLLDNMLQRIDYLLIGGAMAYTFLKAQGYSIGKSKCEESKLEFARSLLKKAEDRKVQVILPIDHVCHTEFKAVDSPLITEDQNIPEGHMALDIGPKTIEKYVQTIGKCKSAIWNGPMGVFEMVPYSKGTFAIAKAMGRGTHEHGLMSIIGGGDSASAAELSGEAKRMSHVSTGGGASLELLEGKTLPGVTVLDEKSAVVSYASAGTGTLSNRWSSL

In the case of `N=C(N)c1ccc(OCCCCCOc2ccc(C(=N)N)cc2)cc1` (tested in a mixture with another compound), the outcome in [1], in experiment [2] and in experiment [8] was inactive. For the same compound, the Potency entry in [3], in [4], in experiment [5], in experiment [7], in [9] and in experiment [10] was “inactive” in each case. Further, the Potency result in [11], in experiment [12], in [13], in [14], in experiment [15] and in experiment [16] was “inactive” each time. Moreover, the activation in experiment [6] was 1.31% (inactive). For the same compound, in experiment [7], the viability change is -17%.
Turning to `CCCC[C@@]1(C2CCCC2)Cc2cc(OCC(=O)O)c(Cl)c(Cl)c2C1=O`, the outcome in experiment [1], in experiment [2] and in experiment [8] was inactive. The Potency result in experiment [3], in experiment [5], in experiment [17], in [18], in experiment [7] and in experiment [9] was “inactive” each time. For the same compound, the Potency result in experiment [10], in experiment [11], in experiment [12], in [13] and in experiment [15] was “inactive” throughout. In addition, the activation in experiment [6] was 1.19% (inactive). In addition, the viability change in experiment [7] is -6.32%.
With `COc1ccc2c(c1)CCC1C2CC[C@@]2(C)C1CC[C@@H]2NCCCCCCN1C(=O)C=CC1=O` (stereo partly specified), the outcome in experiment [1], in experiment [2] and in experiment [8] was inactive. In addition, the Potency result in experiment [3], in experiment [5], in [17], in [18], in experiment [7] and in experiment [9] was “inactive” in each case. In addition, the Potency result in experiment [10], in experiment [11], in experiment [12], in experiment [13], in experiment [15] and in experiment [16] was “inactive” each time. In addition, in experiment [6], the activation is 0.25% (inactive). For the same compound, the viability change in experiment [7] was -5.2%.
On to `CC[N+](CC)(CC)CC(=O)Nc1c(C)cccc1C`, for which the result in experiment [1], in [2] and in experiment [8] was inactive. Also, the Potency entry in experiment [3], in [5], in [17], in experiment [7], in [9] and in experiment [10] was “inactive” each time. Moreover, the Potency entry in [11], in experiment [12], in [13], in experiment [14], in [15] and in experiment [16] was “inactive” each time. The activation in [6] was 0.625% (inactive). The viability change in [7] was -3.66%.
Consider `COc1cc(C(O)C(=O)O)ccc1O` (stereo unspecified), for which the result in [1] and in experiment [2] was inactive. Moreover, the Potency result in experiment [3], in experiment [5], in experiment [18], in experiment [9], in [10] and in [11] was “inactive” throughout. Also, the Potency entry in [12], in experiment [13], in [14], in experiment [15] and in experiment [16] was “inactive” each time. Moreover, the activation in experiment [6] is 1.12% (inactive).
On to `Cn1c(=O)c2[nH]c(-c3ccc(S(=O)(=O)O)cc3)nc2n(C)c1=O`, for which the outcome in experiment [1], in experiment [2] and in [8] was inactive. Moreover, the Potency entry in experiment [3], in experiment [5], in experiment [17], in experiment [7], in [9] and in experiment [10] was “inactive” each time. Besides, the Potency result in experiment [11], in [12], in experiment [13] and in experiment [16] was “inactive” throughout. In [7], the viability change was -2.21%.
Regarding `NC1(C(=O)O)CCc2cc(C(=O)O)ccc21` (stereo unspecified), the outcome in experiment [1], in [2] and in experiment [8] was inactive. Also, the Potency entry in [3], in [5], in [17], in experiment [7], in experiment [9] and in experiment [10] was “inactive” throughout. Moreover, the Potency entry in experiment [12], in [13], in [14] and in experiment [16] was “inactive” throughout. For the same compound, the activation in [6] is 1.19% (inactive). The viability change in [7] is -0.824%.
Consider `CCCn1c(=O)c2[nH]c(C3CCCC3)nc2n(CCC)c1=O`, for which the result in [1], in experiment [2] and in experiment [8] was inactive. Besides, the Potency entry in experiment [3], in experiment [5], in experiment [17], in experiment [7], in experiment [9] and in experiment [11] was “inactive” each time. Moreover, the Potency entry in [12], in [13], in experiment [14], in [15] and in experiment [16] was “inactive” throughout. In addition, the activation in experiment [6] was -3.88% (inactive). For the same compound, the viability change in [7] is -6.17%.
